Measurements: PubChem BioAssay
Calls of active or inactive are those of the source.

What was measured:
[1] = binders of probe aFSTL3 on microarray, primary screen, stem cell growth factor project, biochemical, small-molecule microarray, fluorescence 635/667 (AID 1064); details: higher = more signal;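 also: measures binding of the biotinylated anti-FSTL3 antibody to printed compounds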
[2] = binders from COS7 lysate, DM2A8 probe, primary screen, torsin A project, cell lysate, small-molecule microarray, fluorescence 635/667 (AID 1065); details: higher = more signal, COS7 lysate expressing mutant human TOR1A
[3] = binders of probe aFGF2 on microarray, primary screen, stem cell growth factor project, biochemical, small-molecule microarray, fluorescence 635/667 (AID 1067); details: higher = more signal;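 also: measures binding of biotinylated aFGF2 protein to printed compounds on slides; z-score merges feature fluorescence and signal-to-noise across triplicate slides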
[4] = binders of probe aFGF10 on microarray, primary screen, stem cell growth factor project, biochemical, small-molecule microarray, fluorescence 635/667 (AID 1071); details: higher = more signal;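 also: score merges 667 nm spot intensity and signal to noise from triplicate slides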
[5] = target: Neurogenic locus notch homolog protein 2 (Homo sapiens) (UniProt Q04721); assay: Notch2 binders on small-molecule microarrays, primary screen, biochemical, small-molecule microarray, 635 nm fluorescence, stem cell growth factors (AID 1073); details: Notch2 binding, higher = more signal
[6] = target: Pro-neuregulin-1, membrane-bound isoform (Homo sapiens) (UniProt Q02297); assay: NRG1 binders on small-molecule microarrays, primary screen, psychiatric disease protein project, biochemical, small-molecule microarray, fluorescence 635/667 (AID 1075); details: NRG1 binding, 635 nm fluorescence, higher = more signal;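 also: score combines 667 nm spot fluorescence with signal to noise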
[7] = system: Neuregulin-1 EGF-like domain; assay: binders of neuregulin-1 EGF-like domain, primary screen, biochemical, small-molecule microarray, 635 nm fluorescence (AID 1081); details: small-molecule microarray binding, higher = more signal;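 also: binding of the protein to compounds printed on small-molecule microarray slides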
[8] = FRG1 promoter luciferase signal modulators, primary screen, FRG1 inhibition for FSHD, cell-based, C2C12 myotubes, firefly/Renilla luciferase, luminescence (AID 1084); details: higher = more signal, called active from +8 up or from −8 down
[9] = binders of probe aFST on microarray, primary screen, stem cell growth factor project, biochemical, small-molecule microarray, fluorescence 635/667 (AID 1086); details: higher = more signal;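 also: score merges 667 nm fluorescence with signal-to-noise of each printed compound spot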
[10] = binders of probe aHhip on microarray, primary screen, stem cell growth factor project, biochemical, small-molecule microarray, fluorescence 635/667 (AID 1087); details: higher = more signal;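 also: score merges spot fluorescence at 667nm with spot signal to noise ratio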
[11] = system: PRMT1 (protein arginine N-methyltransferase 1); assay: PRMT1 binders on small-molecule microarrays, primary screen, biochemical, small-molecule microarray, 635 nm fluorescence (AID 1088); details: small-molecule microarray binding, higher = more signal;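 also: binding of Prmt1 protein to compounds spotted on small-molecule microarray slides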
[12] = yeast growth modulation, basal conditions, primary screen, YJM789 clinical isolate, OD600, 24 h (AID 1089);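 also: growth of clinical yeast isolate S. cerevisiae YJM 789 seeded 1000 cells per well; test concentration not given here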; details: S. cerevisiae YJM789 growth, higher = more signal, called active from +8 up or from −8 down
[13] = fission yeast growth modulation, primary screen, strain 972, OD600, 24 h, no modulator (AID 1090);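 also: basal condition with compound alone and no growth modifier present; test concentration not given here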; details: S. pombe 972 growth, higher = more signal, called active from +8 up or from −8 down
[14] = S. cerevisiae growth modulation with rapamycin, primary screen, strain BY4716, OD600, 96 h (AID 1091); details: higher = more signal, called active from +8 up or from −8 down; also: test concentration not given here
[15] = target: Torsin-1A-interacting protein 2 (Homo sapiens) (UniProt Q8NFQ8); assay: LULL1 binders on small-molecule microarray, primary screen, cell lysate, human LULL1 lysate, 635/667 nm fluorescence (AID 1092); details: hLULL1 lysate binding, 635 nm fluorescence, higher = more signal;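 also: probe is lysate of COS7 cells overexpressing human LULL1; score merges per-feature 667 nm fluorescence with signal-to-noise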
[16] = E. coli growth modulation, two-sided OD650, primary screen, E. coli filamentation project, strain DRC41, 24 h (AID 1093); details: OD650, 24 h, higher = more signal, called active from +8 up or from −8 down;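 also: MC1000 strain lacking acrAB efflux and sulA so SOS filamentation is blocked; test concentration not given here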
[17] = small-molecule microarray binders of probe aLefty2, primary screen, biochemical, biotinylated probe, 635/667 nm fluorescence (AID 1094); details: higher = more signal;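 also: score merges spot fluorescence near 667 nm with spot signal-to-noise ratio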
[18] = system: Noggin (protein binding on small-molecule microarray); assay: Noggin binders on small-molecule microarray, primary screen, biochemical, 635/667 nm fluorescence (AID 1095); details: 635 nm fluorescence, higher = more signal;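 also: score merges 667 nm feature fluorescence with signal to noise over triplicate slides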
[19] = target: Neurogenic locus notch homolog protein 3 (Homo sapiens) (UniProt Q9UM47); assay: NOTCH3 binders on small-molecule microarray, primary screen, biochemical, 635/667 nm fluorescence (AID 1096); details: NOTCH3 binding, 635 nm fluorescence, higher = more signal
[20] = small-molecule microarray binders of probe aEGFR, primary screen, biochemical, biotinylated probe, 635/667 nm fluorescence (AID 1097); details: higher = more signal;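 also: probe is a biotinylated anti-EGFR antibody binding compounds printed on slides; score combines fluorescence near 667 nm and signal to noise of each spot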

Pro-neuregulin-1, membrane-bound isoform (Homo sapiens), sequence (Q02297 whole entry, looked up, the tested form may be a part, canonical isoform): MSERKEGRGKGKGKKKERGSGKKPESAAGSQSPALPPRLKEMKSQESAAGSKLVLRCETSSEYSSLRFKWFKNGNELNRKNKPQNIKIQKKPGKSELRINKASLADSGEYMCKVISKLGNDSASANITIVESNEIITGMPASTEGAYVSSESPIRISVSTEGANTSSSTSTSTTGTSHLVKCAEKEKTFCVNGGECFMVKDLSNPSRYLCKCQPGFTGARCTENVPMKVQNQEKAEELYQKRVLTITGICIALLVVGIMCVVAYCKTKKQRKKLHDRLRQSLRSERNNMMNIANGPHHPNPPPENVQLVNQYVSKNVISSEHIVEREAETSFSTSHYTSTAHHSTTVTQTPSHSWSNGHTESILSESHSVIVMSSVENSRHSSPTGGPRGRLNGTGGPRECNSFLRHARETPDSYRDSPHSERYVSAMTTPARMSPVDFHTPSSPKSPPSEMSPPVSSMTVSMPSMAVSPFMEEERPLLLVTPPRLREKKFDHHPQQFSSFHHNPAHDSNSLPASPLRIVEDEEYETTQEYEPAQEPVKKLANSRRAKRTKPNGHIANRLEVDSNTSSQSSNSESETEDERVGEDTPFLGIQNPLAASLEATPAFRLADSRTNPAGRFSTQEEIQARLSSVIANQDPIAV
Torsin-1A-interacting protein 2 (Homo sapiens), sequence (Q8NFQ8 whole entry, looked up): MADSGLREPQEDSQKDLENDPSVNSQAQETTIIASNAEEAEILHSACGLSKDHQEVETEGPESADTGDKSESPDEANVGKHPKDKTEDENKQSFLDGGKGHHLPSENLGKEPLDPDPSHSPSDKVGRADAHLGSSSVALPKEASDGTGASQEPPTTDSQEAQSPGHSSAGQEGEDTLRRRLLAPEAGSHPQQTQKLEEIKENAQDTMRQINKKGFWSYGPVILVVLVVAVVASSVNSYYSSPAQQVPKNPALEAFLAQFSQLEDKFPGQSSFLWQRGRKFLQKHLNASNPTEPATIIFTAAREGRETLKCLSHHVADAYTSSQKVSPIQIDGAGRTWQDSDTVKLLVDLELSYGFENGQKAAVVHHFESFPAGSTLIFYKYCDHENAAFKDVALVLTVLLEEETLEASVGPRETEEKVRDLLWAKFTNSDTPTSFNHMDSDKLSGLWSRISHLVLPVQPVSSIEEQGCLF
Neurogenic locus notch homolog protein 3 (Homo sapiens), sequence (Q9UM47 whole entry, looked up): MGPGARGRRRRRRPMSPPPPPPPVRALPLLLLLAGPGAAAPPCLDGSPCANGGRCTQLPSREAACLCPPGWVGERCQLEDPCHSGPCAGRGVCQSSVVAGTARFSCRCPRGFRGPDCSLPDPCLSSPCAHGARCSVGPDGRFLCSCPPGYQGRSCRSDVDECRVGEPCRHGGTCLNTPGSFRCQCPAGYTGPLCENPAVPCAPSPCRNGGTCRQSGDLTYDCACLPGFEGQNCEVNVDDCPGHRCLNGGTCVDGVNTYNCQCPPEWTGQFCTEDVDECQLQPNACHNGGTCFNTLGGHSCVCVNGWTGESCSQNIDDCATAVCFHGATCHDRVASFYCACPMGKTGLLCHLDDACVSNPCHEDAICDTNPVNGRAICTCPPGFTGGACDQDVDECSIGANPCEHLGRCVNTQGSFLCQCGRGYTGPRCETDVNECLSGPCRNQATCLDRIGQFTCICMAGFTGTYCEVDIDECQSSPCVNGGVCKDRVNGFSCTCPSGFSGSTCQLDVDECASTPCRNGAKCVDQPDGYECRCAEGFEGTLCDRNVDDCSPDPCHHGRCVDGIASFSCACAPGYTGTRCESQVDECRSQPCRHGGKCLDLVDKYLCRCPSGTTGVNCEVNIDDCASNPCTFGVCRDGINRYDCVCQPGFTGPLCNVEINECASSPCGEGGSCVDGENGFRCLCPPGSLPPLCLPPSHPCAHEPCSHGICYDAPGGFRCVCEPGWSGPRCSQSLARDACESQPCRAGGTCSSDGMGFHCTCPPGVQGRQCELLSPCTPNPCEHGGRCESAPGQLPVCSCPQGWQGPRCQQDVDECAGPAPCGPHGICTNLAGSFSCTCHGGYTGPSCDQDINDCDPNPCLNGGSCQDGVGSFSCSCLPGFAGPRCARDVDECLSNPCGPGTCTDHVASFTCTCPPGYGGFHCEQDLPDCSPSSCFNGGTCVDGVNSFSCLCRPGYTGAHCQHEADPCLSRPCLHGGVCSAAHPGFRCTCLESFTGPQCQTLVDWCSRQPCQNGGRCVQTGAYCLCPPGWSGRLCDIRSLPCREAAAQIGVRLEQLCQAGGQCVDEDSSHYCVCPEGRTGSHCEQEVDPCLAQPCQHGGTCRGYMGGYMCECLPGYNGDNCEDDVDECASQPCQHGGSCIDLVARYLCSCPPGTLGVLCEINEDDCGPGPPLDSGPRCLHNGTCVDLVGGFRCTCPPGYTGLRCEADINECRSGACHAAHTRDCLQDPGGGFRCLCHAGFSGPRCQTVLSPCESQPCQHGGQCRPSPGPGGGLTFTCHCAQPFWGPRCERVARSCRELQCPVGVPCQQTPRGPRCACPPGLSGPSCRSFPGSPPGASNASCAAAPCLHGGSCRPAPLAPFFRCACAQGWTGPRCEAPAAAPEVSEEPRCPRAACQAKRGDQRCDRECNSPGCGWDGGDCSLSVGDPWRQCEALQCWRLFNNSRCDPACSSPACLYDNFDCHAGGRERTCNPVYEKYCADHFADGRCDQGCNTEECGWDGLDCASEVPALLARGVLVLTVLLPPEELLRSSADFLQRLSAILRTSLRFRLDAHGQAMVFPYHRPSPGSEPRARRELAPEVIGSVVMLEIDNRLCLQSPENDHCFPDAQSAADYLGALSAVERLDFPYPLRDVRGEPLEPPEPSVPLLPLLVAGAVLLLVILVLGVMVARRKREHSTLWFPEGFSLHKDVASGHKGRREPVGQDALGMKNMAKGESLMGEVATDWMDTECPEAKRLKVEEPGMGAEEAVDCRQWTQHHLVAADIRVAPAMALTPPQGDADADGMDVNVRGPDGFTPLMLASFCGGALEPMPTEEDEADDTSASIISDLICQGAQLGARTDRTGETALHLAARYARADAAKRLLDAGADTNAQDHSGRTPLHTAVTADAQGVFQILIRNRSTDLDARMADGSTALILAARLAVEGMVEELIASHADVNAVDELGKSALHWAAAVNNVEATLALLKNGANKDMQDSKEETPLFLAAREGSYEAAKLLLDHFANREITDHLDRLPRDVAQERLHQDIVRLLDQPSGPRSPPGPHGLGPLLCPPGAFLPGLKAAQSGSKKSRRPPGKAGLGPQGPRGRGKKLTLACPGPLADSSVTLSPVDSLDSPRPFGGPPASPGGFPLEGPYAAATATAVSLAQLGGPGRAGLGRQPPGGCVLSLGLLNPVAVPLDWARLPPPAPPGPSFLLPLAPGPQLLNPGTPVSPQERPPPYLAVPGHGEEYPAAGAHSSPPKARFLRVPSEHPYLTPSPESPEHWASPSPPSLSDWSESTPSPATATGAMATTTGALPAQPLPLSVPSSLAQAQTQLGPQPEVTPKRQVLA

SMILES	composite z-score [1]	composite z-score [2]	composite z-score [3]	composite z-score [4]	composite z-score [5]	composite z-score [6]	composite z-score [7]	z-score [8]	composite z-score [9]	composite z-score [10]	composite z-score [11]	z-score [12]	z-score [13]	z-score [14]	composite z-score [15]	z-score [16]	composite z-score [17]	composite z-score [18]	composite z-score [19]	composite z-score [20]
CO[C@@H]1C=CCC(=O)N[C@@H](C)C(=O)OC[C@@H](OC)[C@H](C)CCCC(=O)OC[C@H]1C	-0.198	2.55	-0.129	0.361	0.0208	-0.677	-0.951	0.313 (inactive)	-0.331	0.176	1.44	-0.465 (inactive)	-0.111 (inactive)	-1.17 (inactive)	-2.13	0.976 (inactive)	-0.153	1.91	-1.04	-0.0485
CC(=O)OC[C@H]1O[C@H](C#Cc2ccccc2)C=C[C@@H]1OC(C)=O	-0.306	-0.0613	-0.0474	0.346	0.32	0.232	-0.11	-0.284 (inactive)	0.0157	0.281	0.48	0.444 (inactive)	-2.17 (inactive)	-0.747 (inactive)	0.496	0.875 (inactive)	-0.0836	0.653	0.812	-0.0953
Cc1ccc(S(=O)(=O)N[C@@H]2COC(=O)[C@@H](C)COC(=O)CC=C[C@H]2C)cc1	-0.305	0.155	-0.0777	0.259	0.672	-0.126	0.167	0.204 (inactive)	0.045	0.251	-0.496	1.19 (inactive)	0.227 (inactive)	1.02 (inactive)	-0.548	-0.266 (inactive)	-0.183	0.49	0.702	-0.182
CC(C)CON=C1C[C@@H](O)[C@@H](O)[C@@H]2[C@@H]3C(=O)N(Cc4ccc5c(c4)OCO5)C(=O)[C@@H]3CC[C@H]12	-0.504	-0.111	-0.149	0.715	0.392	1.01	1	-0.261 (inactive)	0.0313	-0.0645	1.31	0.306 (inactive)	0.754 (inactive)	0.329 (inactive)	2.33	0.396 (inactive)	-0.2	1.38	0.846	-0.0697
CO[C@@H]1COC(=O)CC=C[C@@H](C)[C@H](OC)COC(=O)[C@@H](C)COC(=O)CC=C[C@H]1C	-0.404	0.812	0.553	-0.552	-1.27	-0.245	-0.844	-0.182 (inactive)	-0.387	0.312	0.263	0.659 (inactive)	-0.155 (inactive)	1.2 (inactive)	-0.915	0.421 (inactive)	-0.317	0.496	-0.81	-0.616
O=C1[C@H]2[C@H]3[C@H](O)[C@H](O)CC(=NOCc4ccccc4)[C@H]3CC[C@H]2C(=O)N1Cc1ccc2c(c1)OCO2	-0.537	0.239	-0.172	0.315	0.306	0.273	0.278	0.0017 (inactive)	0.0418	-0.0003	0.437	-0.627 (inactive)	-0.674 (inactive)	-1.53 (inactive)	1.1	1.26 (inactive)	-0.0766	0.273	0.546	0.0102
CC(C)=CCCC(C)=CCON=C1C[C@@H](O)[C@@H](O)[C@@H]2[C@@H]3C(=O)N(C[C@@H]4CCCO4)C(=O)[C@@H]3CC[C@H]12	-0.532	1.78	-0.142	0.508	0.583	0.447	1.05	-0.0588 (inactive)	0.417	-0.0645	1.56	0.46 (inactive)	0.948 (inactive)	0.036 (inactive)	1.39	0.362 (inactive)	-0.111	0.987	1.08	0.122
C[C@@H](c1ccccc1)N1C(=O)[C@H]2[C@H]3[C@H](O)[C@H](O)CC(=NOCc4ccccc4)[C@H]3CC[C@H]2C1=O	-0.393	0.0852	-0.0667	0.0945	0.39	0.381	1.22	-0.405 (inactive)	0.317	-0.0383	1.3	0.435 (inactive)	0.107 (inactive)	0.0942 (inactive)	2.38	-0.0659 (inactive)	-0.0942	0.374	0.354	-0.0424
CC(CCN1CCCCc2nc(C)c(C)cc21)=NOC[C@@H](C)[C@H](OCc1ccccc1)C(C)C	-0.443	-0.548	-0.29	-0.776	-1.38	-0.559	-0.545	-0.688 (inactive)	-2.12	-0.0423	-0.262	-2.75 (inactive)	-5.66 (inactive)	-0.677 (inactive)	-0.569	-1.42 (inactive)	-0.467	-1.02	-1.53	-0.551
COc1cc(O)c(C(=O)C=Cc2ccc3c(c2)OCO3)c(OC)c1	-0.132	0.0414	0.0198	0.2	-0.877	-0.288	-0.927	-0.984 (inactive)	-0.155	0.0238	-0.825	1.11 (inactive)	0.561 (inactive)	2.26 (inactive)	-0.862	0.75 (inactive)	-0.127	0.257	0.124	-0.113
CC(CCN1CCCc2nc(C)c(C)cc21)=NOC(C)CN1CCCCc2nc(C)c(C)cc21 (stereo not given)	-0.213	0.854	0.0766	0.644	1.51	0.303	1.13	1.21 (inactive)	1.09	0.815	1.49	-0.415 (inactive)	0.435 (inactive)	0.837 (inactive)	1.22	0.597 (inactive)	0.0012	0.923	1.08	0.406
O=C(NN=C1C[C@@H](O)[C@@H](O)[C@@H]2[C@@H]3C(=O)N(C[C@@H]4CCCO4)C(=O)[C@@H]3CC[C@@H]12)OCc1ccccc1	-0.51	2.32	-0.173	-0.522	-0.122	-0.802	0.631	-0.891 (inactive)	-0.0104	-0.0994	1.04	-1.74 (inactive)	-0.199 (inactive)	-0.655 (inactive)	-0.0366	-0.202 (inactive)	-0.27	0.907	0.208	-0.0947
CO[C@H]1COC(=O)[C@@H](C)COC(=O)[C@@H](OCc2ccccc2)C=C[C@@H]1C	-0.133	-0.606	-0.121	0.206	-0.663	-0.297	-0.546	-0.412 (inactive)	-0.155	0.0277	0.0714	1.3 (inactive)	-0.204 (inactive)	1.03 (inactive)	-0.424	0.075 (inactive)	-0.357	0.172	-0.165	-0.0363
CC=CC1=C(CO)C(=O)[C@@H]2O[C@@H]2C1=O	-0.538	-0.45	-0.093	0.0736	-0.126	-0.719	0.687	-0.078 (inactive)	-0.212	-0.0994	0.114	-0.767 (inactive)	-0.738 (inactive)	-0.624 (inactive)	-1.02	0.199 (inactive)	-0.199	1.58	0.406	0.0083
O=C1[C@H]2[C@H]3[C@H](O)[C@H](O)CC(=NOC[C@@H](O)COCc4ccco4)[C@H]3CC[C@H]2C(=O)N1Cc1ccccc1	-0.414	1.33	-0.21	0.17	-0.224	-0.346	0.299	0.272 (inactive)	-0.222	-0.132	0.411	-1.14 (inactive)	-1.05 (inactive)	-1.11 (inactive)	-1.71	-0.518 (inactive)	-0.148	0.594	-0.309	-0.0973
O=C(NN=C1C[C@@H](O)[C@@H](O)[C@@H]2[C@@H]3C(=O)N(Cc4ccccc4)C(=O)[C@@H]3CC[C@@H]12)OCc1ccccc1	-0.404	0.408	-0.0229	0.155	0.495	-0.358	-0.871	-0.119 (inactive)	-0.0711	0.233	-0.395	-0.227 (inactive)	-0.148 (inactive)	-0.413 (inactive)	-0.802	0.258 (inactive)	-0.112	0.509	0.188	0.0551
C#CCCCON=C1C[C@@H](O)[C@@H](O)[C@@H]2[C@@H]3C(=O)N(c4cccc(Oc5ccccc5)c4)C(=O)[C@@H]3CC[C@H]12	-0.2	0.744	-0.129	-0.264	-0.87	0.248	0.425	1.2 (inactive)	-0.464	-0.0193	-0.684	0.74 (inactive)	0.202 (inactive)	-0.284 (inactive)	-0.204	0.676 (inactive)	-0.172	-0.738	-0.581	-0.213
C=CC[C@@H]1C=C[C@H](ON=C(C)CCC(=O)OC[C@H]2O[C@H](c3ccccc3)C=C[C@@H]2Oc2ccc(OC)cc2)[C@@H](CO)O1	-0.409	-0.324	-0.163	0.13	-1.06	0.372	0.215	0.403 (inactive)	-0.303	-0.147	0.12	0.0343 (inactive)	-0.212 (inactive)	0.261 (inactive)	-0.177	0.358 (inactive)	-0.209	0.185	-1.3	-0.172
CCCNC(=O)OC[C@H]1O[C@H](CCON=C(C)CCN2CCc3nc(CC)c(CC)cc3C2)C=C[C@@H]1Oc1ccc(OC)cc1	-0.343	1.59	-0.129	-0.0187	0.0329	0.51	0.428	0.31 (inactive)	-0.0665	0.5	0.285	-0.348 (inactive)	-2.36 (inactive)	0.156 (inactive)	0.73	0.004 (inactive)	-0.0539	0.559	-0.286	-0.0381
